Records with an inconclusive call do not appear. Active and inactive are the calls of the source. Calls follow the shape of the dose curve; as a rule, active = well fitted curve in the direction sought with a large enough effect; inconclusive = small, poorly fitted or top-dose-only effect, or another doubt; inactive = no such curve, though single readings can be large; an effect the other way counts as inactive or inconclusive.
Assays:
[1] = Quantitative High-Throughput drug screen in 47 multiple myeloma cell lines against the NCATS MIPE library collection: EJM_DSMZ cell viability assay (AID 1918926; also: nearly all actives have a fitted effect of over 30% in size)
Outline: (§1)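 Relative luminescence from CellTiter-Glo served as the viability signal, referenced to DMSO-treated (100%) and cell-free medium (0%) controls. Treatment lasted 48 hours at 37C with 500 cells per well.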

[2] = Quantitative High-Throughput drug screen in 47 multiple myeloma cell lines against the NCATS MIPE library collection: AMO1_DSMZ cell viability assay (AID 1918927; also: nearly all actives have a fitted effect of over 30% in size)
Outline: as §1

[3] = Quantitative High-Throughput drug screen in 47 multiple myeloma cell lines against the NCATS MIPE library collection: ARP1_JJKsccF8 cell viability assay (AID 1918928; also: nearly all actives have a fitted effect of over 40% in size)
Outline: (§2)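 Cell viability inhibition in this qHTS is measured via ATP content (CellTiter-Glo) after 48 h drug exposure at 37 °C. Wells hold 500 cells; DMSO-treated wells define 100% and medium-only wells 0%.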

[4] = Quantitative High-Throughput drug screen in 47 multiple myeloma cell lines against the NCATS MIPE library collection: ARD_JJKsccE7 cell viability assay (AID 1918929)
Outline: as §1

[5] = Quantitative High-Throughput drug screen in 47 multiple myeloma cell lines against the NCATS MIPE library collection: Karpas620_DSMZ cell viability assay (AID 1918959); also: nearly all actives have a fitted effect of over 30% in size
Outline: (§3)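 qHTS of the MIPE 4.0 collection: 500 myeloma cells/well, 48 h drug exposure at 37C in 5% CO2, then CellTiter-Glo for 5 min at room temperature before luminescence reading.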

[6] = Quantitative High-Throughput drug screen in 47 multiple myeloma cell lines against the NCATS MIPE library collection: KMM1_JCRB cell viability assay (AID 1918960); also: nearly all actives have a fitted effect of over 30% in size
Outline: as §2

[7] = Quantitative High-Throughput drug screen in 47 multiple myeloma cell lines against the NCATS MIPE library collection: Karpas417_ECACC cell viability assay (AID 1918961); settings: Karpas417 myeloma viability, CellTiter-Glo ATP luminescence, 48 h; viability (% of DMSO): at 45.8 µM (top of the series)
Outline: (§4)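 Luminescent ATP measurement with CellTiter-Glo gives viability, scaled between DMSO-only wells (100%) and media-only wells (0%). Cells, 500 per well, faced library compounds for 48 hours at 37C.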

[8] = Quantitative High-Throughput drug screen in 47 multiple myeloma cell lines against the NCATS MIPE library collection: KHM11_PLB cell viability assay (AID 1918962); also: nearly all actives have a fitted effect of over 35% in size
Outline: as §3

[9] = Quantitative High-Throughput drug screen in 47 multiple myeloma cell lines against the NCATS MIPE library collection: JIM3_ECACC cell viability assay (AID 1918963; also: nearly all actives have a fitted effect of over 35% in size)
Outline: as §3

[10] = Quantitative High-Throughput drug screen in 47 multiple myeloma cell lines against the NCATS MIPE library collection: JIM1_ECACC cell viability assay (AID 1918964)
Outline: as §1

[11] = Quantitative High-Throughput drug screen in 47 multiple myeloma cell lines against the NCATS MIPE library collection: INA6_PLB cell viability assay (AID 1918965; also: nearly all actives have a fitted effect of over 55% in size)
Outline: as §4

[12] = Quantitative High-Throughput drug screen in 47 multiple myeloma cell lines against the NCATS MIPE library collection: JJN3_DSMZ cell viability assay (AID 1918966; also: nearly all actives have a fitted effect of over 50% in size)
Outline: as §1

[13] = Quantitative High-Throughput drug screen in 47 multiple myeloma cell lines against the NCATS MIPE library collection: H1112_PLB cell viability assay (AID 1918967; also: nearly all actives have a fitted effect of over 30% in size)
Outline: as §1

[14] = Quantitative High-Throughput drug screen in 47 multiple myeloma cell lines against the NCATS MIPE library collection: Karpas25_ECACC cell viability assay (AID 1918968; also: nearly all actives have a fitted effect of over 35% in size)
Outline: as §1

[15] = Quantitative High-Throughput drug screen in 47 multiple myeloma cell lines against the NCATS MIPE library collection: KMS27_JCRB cell viability assay (AID 1918970); also: nearly all actives have a fitted effect of over 30% in size
Outline: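 ATP-based viability (CellTiter-Glo luminescence) is measured in cells treated 48 h with approved and investigational drugs at 37 °C. Controls are DMSO-only wells for full viability and media-only wells for none.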

[16] = Quantitative High-Throughput drug screen in 47 multiple myeloma cell lines against the NCATS MIPE library collection: KMS12BM_JCRB cell viability assay (AID 1918971); also: nearly all actives have a fitted effect of over 35% in size
Outline: (§5)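 Myeloma cell lines, 500 cells per well, exposed to MIPE 4.0 library compounds for 48 h at 37C, 5% CO2. Viability from ATP by CellTiter-Glo luminescence; normalised to DMSO (100%) and media-only (0%) wells.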

[17] = Quantitative High-Throughput drug screen in 47 multiple myeloma cell lines against the NCATS MIPE library collection: KMS12PE_JCRB cell viability assay (AID 1918972); also: nearly all actives have a fitted effect of over 30% in size
Outline: as §4

[18] = Quantitative High-Throughput drug screen in 47 multiple myeloma cell lines against the NCATS MIPE library collection: KMS20_JCRB cell viability assay (AID 1918973); also: nearly all actives have a fitted effect of over 45% in size
Outline: as §1

[19] = Quantitative High-Throughput drug screen in 47 multiple myeloma cell lines against the NCATS MIPE library collection: KMS21BM_JCRB cell viability assay (AID 1918974); settings: ATP luminescence, 48 h; viability: at 45.8 µM (top of the series)
Outline: as §1

[20] = Quantitative High-Throughput drug screen in 47 multiple myeloma cell lines against the NCATS MIPE library collection: KMS26_JCRB cell viability assay (AID 1918975); also: nearly all actives have a fitted effect of over 45% in size
Outline: as §5
Potency is read from the fitted curve at half-maximal effect.

| SMILES | Potency [1] | Potency [2] | Potency [3] | Potency [4] | Potency [5] | Potency [6] | Potency [7] | Potency [8] | Potency [9] | Potency [10] | Potency [11] | Potency [12] | Potency [13] | Potency [14] | Potency [15] | Potency [16] | Potency [17] | Potency [18] | Potency [19] | Potency [20] |
| --- | --- | --- | --- | --- | --- | --- | --- | --- | --- | --- | --- | --- | --- | --- | --- | --- | --- | --- | --- | --- |
| C[C@@H]1CC[C@@]2(OC1)O[C@H]1C[C@H]3[C@@H]4CC=C5C[C@@H](O[C@@H]6O[C@H](CO)[C@@H](O[C@@H]7O[C@@H](C)[C@H](O)[C@@H](O)[C@@H]7O)[C@H](O)[C@@H]6O[C@@H]6O[C@@H](C)[C@H](O)[C@@H](O)[C@@H]6O)CC[C@]5(C)[C@@H]4CC[C@]3(C)[C@@H]1[C@H]2C | 2.64 µM (active) | 2.64 µM (active) | 3.32 µM (active) | 2.35 µM (active) | 2.96 µM (active) | 2.64 µM (active) | 1.05 µM (active) | 2.96 µM (active) | 3.72 µM (active) | 2.35 µM (active) | 5.26 µM (active) | 2.35 µM (active) | 4.69 µM (active) | 3.32 µM (active) | 0.935 µM (active) | 2.64 µM (active) | 1.32 µM (active) | 4.18 µM (active) | 1.48 µM (active) | 2.35 µM (active) |
| CC1=C(O)C(=O)C=C2C1=CC=C1[C@@]2(C)CC[C@@]2(C)[C@@H]3C[C@](C)(C(=O)O)CC[C@]3(C)CC[C@]12C | 0.743 µM (active) | 0.526 µM (active) | 0.743 µM (active) | 1.05 µM (active) | 1.05 µM (active) | 0.833 µM (active) | 0.743 µM (active) | 0.743 µM (active) | 0.662 µM (active) | 0.743 µM (active) | 0.743 µM (active) | 0.743 µM (active) | 1.32 µM (active) | 0.833 µM (active) | 1.87 µM (active) | 0.526 µM (active) | 1.05 µM (active) | 0.935 µM (active) | – | 0.418 µM (active) |
| C=CCON=C(C[C@H]1O[C@@H]2O[C@]3(C)CC[C@@H]4[C@H](C)CC[C@@H]([C@H]1C)[C@@]24OO3)[C@H]1O[C@@H]2O[C@]3(C)CC[C@H]4[C@H](C)CC[C@@H]([C@@H]1C)[C@@]24OO3 | 0.148 µM (active) | 0.118 µM (active) | 0.0209 µM (active) | 0.132 µM (active) | – | – | 0.148 µM (active) | 0.418 µM (active) | – | – | 0.469 µM (active) | 0.418 µM (active) | 0.469 µM (active) | 0.209 µM (active) | – | 0.148 µM (active) | – | 0.372 µM (active) | – | 0.264 µM (active) |
| Cc1nc(-c2ccc(-c3ccc(C(=O)N4CCc5cc6c(cc54)C4(CCN(C)CC4)CO6)cc3)c(C)c2)no1 | inactive | inactive | – | – | inactive | inactive | – | – | inactive | – | – | – | inactive | – | inactive | inactive | – | inactive | – | – |
| COc1cc2cc(c1Cl)N(C)C(=O)C[C@H](OC(=O)C(C)C)[C@]1(C)O[C@H]1[C@H](C)[C@@H]1C[C@@](O)(NC(=O)O1)[C@H](OC)C=CC=C(C)C2 | inactive | inactive | inactive | inactive | – | inactive | – | inactive | inactive | inactive | inactive | inactive | – | inactive | inactive | inactive | inactive | inactive | – | inactive |
| CC(C)(C)[C@]1(O)C[C@@H]2OC(=O)C[C@@]23C(=O)O[C@@H]2OC(=O)[C@H](O)C213 (stereo not given in full) | inactive | inactive | – | – | inactive | inactive | – | – | inactive | 0.0332 µM (active) | inactive | – | inactive | inactive | inactive | inactive | – | – | – | – |
| CCOC(=O)Nc1ccc(NCc2ccc(F)cc2)cc1N | inactive | inactive | inactive | – | – | 6.62 µM (active) | inactive | – | – | – | – | – | 10.5 µM (active) | – | – | – | 3.32 µM (active) | – | inactive | inactive |
| O=C1C=CC[C@@H]2[C@H]3CCCN4CCC[C@@H](CN12)[C@@H]34 | inactive | inactive | inactive | – | inactive | – | inactive | – | inactive | – | – | – | – | – | – | – | inactive | inactive | – | – |
| CC(=O)OCC1=C(C(=O)O)N2C(=O)[C@@H](N)[C@@H]2SC1 | inactive | 23.5 µM (active) | – | – | 10.5 µM (active) | – | – | inactive | inactive | – | – | – | inactive | inactive | 7.43 µM (active) | – | – | – | – | – |
| COc1ccc(N(C(=O)Oc2c(C)cccc2C)c2ccnc(Nc3ccc(N4CCN(C)CC4)cc3)n2)c(OC)c1 | 0.743 µM (active) | 1.48 µM (active) | – | 7.43 µM (active) | 2.64 µM (active) | – | – | – | – | 2.64 µM (active) | 1.48 µM (active) | 18.7 µM (active) | 0.372 µM (active) | 2.64 µM (active) | 2.96 µM (active) | 1.48 µM (active) | – | – | 0.235 µM (active) | 1.48 µM (active) |
| COC1=CC(C)=C[C@@H](C)[C@@H](O)[C@@H](C)CC(C)=CC=C[C@H](OC)[C@H]([C@@H](C)[C@@H](O)[C@H](C)[C@@]2(O)C[C@@H](O)[C@H](C)[C@@H](C(C)C)O2)OC1=O | 18.7 µM (active) | 0.001 µM (active) | – | – | 14.8 µM (active) | – | – | 0.001 µM (active) | – | 0.001 µM (active) | – | – | 1.66 µM (active) | 0.0083 µM (active) | – | – | – | 0.001 µM (active) | – | 0.0033 µM (active) |
